Source: PubChem (The Scripps Research Institute Molecular Screening Center)
Shown are actives, neighbours in structure and some others; about 2.4% of the full set was active somewhere.
CHO-K1 Ca antag: nonselective inhibitor or artifact in parental CHO-K1 cells. 360,000 compounds, 0.6% hits. inhibition, % at 3 µM. ATP-induced calcium, Fluo-8 fluorescence. AID 602250;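 active = inhibition above a per-plate cutoff, the plate's mean sample inhibition plus 3 SD, cut at about 24% in these data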
CHRM1 antagonist: human CHRM1 antagonism | P11229 | AID 588852 | 360,000 compounds, 1.3% hits | CHO-K1 hM1, Fluo-8 calcium fluorescence, ACh EC80 antagonist | inhibition, % at 3 µM;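 active = percent inhibition above its own plate's cutoff, namely the mean of that plate's compound wells plus 3 SD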;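 note: peak over basal fluorescence ratio during 140 s after agonist addition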
Target sequence (P11229 whole entry, looked up): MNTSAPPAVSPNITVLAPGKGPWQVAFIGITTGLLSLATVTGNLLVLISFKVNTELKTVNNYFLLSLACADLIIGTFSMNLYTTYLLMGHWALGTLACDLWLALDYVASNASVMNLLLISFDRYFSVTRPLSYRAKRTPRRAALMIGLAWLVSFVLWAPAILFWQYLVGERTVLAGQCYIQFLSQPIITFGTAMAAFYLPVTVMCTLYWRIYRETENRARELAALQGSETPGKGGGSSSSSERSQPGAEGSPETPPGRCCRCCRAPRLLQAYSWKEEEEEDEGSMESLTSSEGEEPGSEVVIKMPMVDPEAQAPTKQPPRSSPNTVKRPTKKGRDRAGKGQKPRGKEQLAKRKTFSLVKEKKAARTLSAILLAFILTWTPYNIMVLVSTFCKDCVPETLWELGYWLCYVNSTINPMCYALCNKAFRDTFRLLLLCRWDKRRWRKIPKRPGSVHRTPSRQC
CHRM1 agonist: human M1 muscarinic receptor agonism; P11229; CHO-K1 hM1, Fluo-8 calcium fluorescence, agonist mode; 0% DMSO, 100% acetylcholine EC100; activation, % at 3 µM; 360,000 compounds, 0.33% hits; AID 588814;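 active = activation above the run's mean compound activation plus 3 SD, cut at about 16% in these data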;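 note: peak over basal fluorescence ratio within a 140 s kinetic read after compound addition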
CHRM1 PAM: positive allosteric modulators of human M1 muscarinic receptor | P11229 | activation, % at 3 µM | 360,000 compounds, 0.088% hits | CHO-K1 hM1, Fluo-8 calcium fluorescence, ACh EC20; 0% = ACh EC20, 100% = maximal ACh | AID 588819; in the data active = activation above about 19%, passing the limit was not always enough
CHO-K1 Ca ag: nonselective activator or artifact in parental CHO-K1 cells; 360,000 compounds, 0.48% hits; activation, % at 3 µM; Fluo-8 calcium fluorescence; scaled to maximal ATP response, vehicle zero; in the data active = activation above about 15%;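 note: untransfected CHO-K1 host cells lacking M1 receptor as counterscreen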
M1 PAM parental: counter-screen for M1 PAMs: effect in parental CHO-K1 cells; ATP EC20, Fluo-8 calcium fluorescence; 0% at ATP EC20, 100% at ATP max; activation, % at 3 µM; AID 602247; 360,000 compounds, 0.02% hits;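 active = activation above the run cutoff, the mean activation of all test compounds plus 3 SD, cut at about 40% in these data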;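 note: peak over basal fluorescence ratio in a 140 s read after ATP addition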
Each line names hits and unclear results; the compound was inactive in the other large screens.

O=C(Nc1ccc(Br)cc1)NC1CCCCCCC1	CHRM1 antagonist 30
CO/N=C/c1ccc(N2CCN(C(=O)c3ccc(Cl)cc3Cl)CC2)c([N+](=O)[O-])c1	CHRM1 antagonist 24
C#Cc1ccc([C@@H]2C=C(C(=O)Nc3ccccc3)O[C@H](OCC)[C@H]2CCCO)cc1	none
C[C@H]1C(=O)N(C)CCN1C(=O)c1ccc(OC2CCN(CCc3ccccc3)CC2)cc1	none
OCCCCNCc1ccc(OCc2ccccc2Cl)cc1	CHRM1 antagonist 44
O=C(c1cccc(C(=O)N2CCN(Cc3ccccc3)CC2)c1)N1CCN(Cc2ccccc2)CC1	none
COc1cccc(C(C)(O)c2nc(-c3cnn(C)c3)cs2)c1 (stereo not given)	none
Fc1cccc(CNc2ncnc3cc(Cl)ccc23)c1F	CHO-K1 Ca ag 15
COC(=O)[C@]12CCCCC=C1N(Cc1cccc3ccccc13)C(=O)[C@H](CC(=O)N1CCN(C(=O)c3ccco3)CC1)C2	none (no result: CHRM1 antagonist, CHRM1 agonist, CHRM1 PAM)
CNC(=O)Nc1ccc2snnc2c1	CHO-K1 Ca antag 26.1
CCCCN(CC)CCNC(=O)c1cc2c(-c3ccccc3F)nn(C)c2s1	CHRM1 PAM 27.8
S=C(NCCc1ccncc1)Nc1cccc2ccccc12	CHO-K1 Ca antag 27
S=C(Nc1ccccc1)Nc1ccc(OCc2ccccc2)cc1	CHO-K1 Ca antag 26.2
Cc1cccc(CCNC(=O)C2CCC(=O)N(Cc3ccccc3F)C2)n1 (stereo not given)	none
O=C(Cn1nc(C(=O)O)c2ccccc2c1=O)Nc1cccc(S(=O)(=O)N2CCCCC2)c1	CHRM1 antagonist 24.0
O=C(Nc1cc(C(F)(F)F)cc(C(F)(F)F)c1)[C@H]1O[C@@H](n2ccc(=O)[nH]c2=O)[C@H](O)[C@@H]1O	none
CCN(C(=O)COC(=O)c1ccc(S(=O)(=O)N2CCCc3ccccc32)cc1)C1CCS(=O)(=O)C1 (stereo not given)	CHRM1 antagonist 72
Cn1cnc2c1c(=O)n(Cc1ccccc1)c(=O)n2C	none
O=C(Nc1ccc(S(=O)(=O)N2CCCC2)cc1)C1CCN(S(=O)(=O)c2ccc(F)cc2)CC1	CHRM1 agonist 17
CCOC(=O)CSc1ncnc2c1sc1nc(N3CCOCC3)c3c(c12)CCCC3	CHO-K1 Ca antag 34
O=C(Nc1ccc(Cl)cc1)Nc1nc(-c2ccccc2O)cs1	CHRM1 antagonist 35, CHO-K1 Ca ag 17
COc1ccc(C)cc1NC(=O)NC1CC(=O)N(c2ccc3c(c2)OCCO3)C1 (stereo not given)	none
CCOC(=O)c1c(-c2ccccc2Cl)cn2ccccc12	CHO-K1 Ca antag 100.0
COc1ccc(NC(C)=O)cc1NC(C)c1nc2sc(C)c(C)c2c(=O)[nH]1 (stereo not given)	CHO-K1 Ca ag 16.7
COc1ccc(S(=O)(=O)Nc2ccccc2C(=O)N2CCOCC2)cc1Cl	none
CC(C)(C#CCN1CCCCC1)OCCOC(c1ccccc1)c1ccccc1	CHRM1 antagonist 99
O=C(CN1CCCC1)NCc1ccccc1	none
O=C(NNC(=O)c1ccc([N+](=O)[O-])cc1)c1ccncc1	none
O=C(Nc1cccc(S(=O)(=O)N2CCOCC2)c1)C1COc2ccccc2O1 (stereo not given)	none
O=c1c2sccc2nc(SCc2cc(=O)n3cc(Cl)ccc3n2)n1-c1ccc(F)cc1	CHO-K1 Ca ag 15
CCOC(=O)C1CCCN(C(=O)Cc2ccc(C)cc2)C1 (stereo not given)	none
COC(=O)c1ccc(C2/C(=C(/O)c3ccc4c(c3)CC(C)O4)C(=O)C(=O)N2Cc2ccncc2)cc1 (stereo not given)	none
CN(CC#CC(O)(c1ccccc1)c1ccccc1)C(C)(C)C	CHRM1 antagonist 100
CCN(CC)CCNC(=O)C1c2ccccc2Oc2ccccc21	CHRM1 antagonist 92.6
Cc1ccc(-c2nc3ccc(Br)cn3c2Cc2cccc(Cl)c2)cc1	none
COc1cccc(C(=O)NNC(=O)c2sccc2-n2cccc2)c1	CHO-K1 Ca ag 18
COc1ccc(C(CC(=O)Nc2nccs2)C(C)C)cc1 (stereo not given)	CHO-K1 Ca ag 19
O=C(Nc1cc(S(=O)(=O)N2CCCCC2)ccc1N1CCOCC1)c1ccc(F)cc1	none
Cc1ccc(CNC(=S)Nc2ccc(C)c([N+](=O)[O-])c2)cc1	CHO-K1 Ca antag 29.1
COc1ccc(C(=O)C2CCCN(Cc3nc4ccccc4nc3C)C2)cc1OC (stereo not given)	none
Cc1cccc(C(=O)OC(C)C(=O)Nc2ccc(S(=O)(=O)N3CCCC3)cc2)c1O (stereo not given)	CHRM1 antagonist 29.2
O=C(CNC(=O)C1CCCCC1)Nc1ccccc1Cl	none
O=c1c2cn(Cc3ccc(F)cc3)c3ccccc3c-2nn1Cc1ccc(F)cc1	none
CCOC(=O)[C@H]1[C@H]2COc3cc(OC)ccc3[C@@H]2N2C(=O)N(c3cccc(Cl)c3)C(=O)[C@@]12C	none
CC1CCN(CCCN2C(=O)C3C(C(=O)Nc4ccc(Cl)cc4)C4C=CC3(O4)C2C(=O)NC2CCCCC2)CC1 (stereo not given)	none
CCn1c(C)c(C(C)=O)c(N2CCCC2)nc1=S	CHRM1 antagonist 40
O=C1c2cc(S(=O)(=O)N(CCO)CCO)ccc2-c2ccc(S(=O)(=O)N(CCO)CCO)cc21	CHO-K1 Ca ag 16
Cc1ccccc1CN1C(=O)/C(=C\c2ccc(C(=O)NCCN3CCOCC3)cc2)Sc2ccccc21	none
O=C1c2cccc3c(O)ccc(c23)C(=O)N1Cc1ccccc1	CHO-K1 Ca antag 60, CHRM1 antagonist 70, CHRM1 agonist 262, CHO-K1 Ca ag 149
FC(F)(F)c1ccccc1Cc1c(-c2ccco2)nc2ccc(Br)cn12	none
CCc1ccc2oc(-c3ccc(OC)cc3)cc(=Nc3c(C)n(C)n(-c4ccccc4)c3=O)c2c1	CHRM1 antagonist 46.9
COc1ccccc1NS(=O)(=O)c1cccc(NC(=O)Nc2ccccc2)c1	CHO-K1 Ca antag 37, CHRM1 antagonist 59, CHO-K1 Ca ag 18
CN(C)S(=O)(=O)c1ccc2oc(SCC(N)=O)nc2c1	none
COc1ccccc1NC(=S)N(Cc1ccco1)Cc1cc2cc(C)ccc2[nH]c1=O	none
Cc1ccc(-c2cc(C(=O)N3CCN(c4ncccn4)CC3)c3ccccc3n2)cc1	CHRM1 antagonist 31
O=C(Nc1ccccc1N1CCOCC1)c1cc(-c2ccco2)nc2ccccc12	CHRM1 antagonist 38
COC(=O)C1=CN(C2CC2)C=C(C(=O)OC)C1c1ccc(C(=O)OC)cc1	CHRM1 antagonist 34.2
CC1CCN(c2c(NCC3CCC(C(=O)N4CCCCC4)CC3)c(=O)c2=O)CC1 (stereo not given)	CHO-K1 Ca antag 28
CN(C)S(=O)(=O)c1ccc(Cl)c(NC(=O)CN2C(=O)NC3(CCc4ccccc43)C2=O)c1 (stereo not given)	none
CC1(c2ccc(Cl)cc2)NC(=O)N(CC(=O)Nc2ccc3c(c2)OCO3)C1=O (stereo not given)	CHRM1 agonist 20
O=C(COC(=O)Cc1cccs1)Nc1ccccc1	none
Cc1ccc(NC(=S)NCc2ccccc2)cc1[N+](=O)[O-]	none
